# In PMC4336329 (PLoS ONE, 2015):
# Out of some 310,000 compounds screened, about 14,000 (4.5%) showed an effect of 50% or more. Effects have a minus sign here. The sample as a whole holds a higher share of strong results than the screen did.
# Target: human ether-à-go-go-related gene (hERG) potassium channel (human, UniProt Q12809)
# Experiment: primary screen, population patch clamp on CHO cells stably expressing hERG; higher = less effect of the substance
# 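Further: peak tail current of the secondary pulse compared with the same well before compound.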
# human ether-à-go-go-related gene (hERG) potassium channel, sequence (Q12809 whole entry, looked up): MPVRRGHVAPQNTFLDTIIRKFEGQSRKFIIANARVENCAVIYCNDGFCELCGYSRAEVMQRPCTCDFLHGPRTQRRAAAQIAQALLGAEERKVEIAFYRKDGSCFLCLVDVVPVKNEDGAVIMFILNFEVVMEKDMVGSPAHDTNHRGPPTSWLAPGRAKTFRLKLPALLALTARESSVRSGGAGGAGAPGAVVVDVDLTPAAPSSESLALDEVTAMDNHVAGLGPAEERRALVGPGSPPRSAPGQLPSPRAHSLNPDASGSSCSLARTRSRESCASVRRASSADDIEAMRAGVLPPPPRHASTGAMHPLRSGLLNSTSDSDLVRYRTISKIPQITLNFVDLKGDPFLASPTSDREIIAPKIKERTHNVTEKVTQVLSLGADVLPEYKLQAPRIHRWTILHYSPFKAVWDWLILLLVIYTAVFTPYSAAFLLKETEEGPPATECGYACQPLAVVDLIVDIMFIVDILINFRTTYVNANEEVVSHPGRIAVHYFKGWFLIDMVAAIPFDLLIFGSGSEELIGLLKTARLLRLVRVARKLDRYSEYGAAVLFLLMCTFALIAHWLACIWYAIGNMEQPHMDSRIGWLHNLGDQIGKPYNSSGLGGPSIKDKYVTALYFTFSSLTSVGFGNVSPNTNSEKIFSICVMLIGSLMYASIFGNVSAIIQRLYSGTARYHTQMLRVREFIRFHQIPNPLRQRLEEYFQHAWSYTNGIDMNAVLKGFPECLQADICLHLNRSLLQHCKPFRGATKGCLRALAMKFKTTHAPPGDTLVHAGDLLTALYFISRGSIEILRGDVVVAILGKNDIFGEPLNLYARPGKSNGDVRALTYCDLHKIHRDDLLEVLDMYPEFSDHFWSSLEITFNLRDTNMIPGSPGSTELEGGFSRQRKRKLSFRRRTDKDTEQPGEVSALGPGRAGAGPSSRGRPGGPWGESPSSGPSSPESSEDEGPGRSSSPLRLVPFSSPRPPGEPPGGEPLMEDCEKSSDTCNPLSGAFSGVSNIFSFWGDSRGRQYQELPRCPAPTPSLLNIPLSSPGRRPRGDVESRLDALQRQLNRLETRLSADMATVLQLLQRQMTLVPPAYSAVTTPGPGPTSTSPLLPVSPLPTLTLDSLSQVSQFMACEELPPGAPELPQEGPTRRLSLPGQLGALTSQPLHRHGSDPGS
row,SMILES,"hERG current change (%, negative = inhibition) at 10uM [%]"
1,COc1ccc(CN2CCC(N3CC(C)OC(C)C3)CC2)c(OC)c1.O=C(O)C(=O)O (stereo not drawn),-1.98
2,O=C1c2ccc(Oc3ccc4c(c3)C(=O)N(CCCCO)C4=O)cc2C(=O)N1CCCCO,-24.1
3,N=c1c(C(=O)NCCN2CCOCC2)cc2c(=O)n3ccccc3nc2n1Cc1ccc(F)cc1,-76.5
4,CN(CC(O)COc1c(F)cc(Br)cc1F)C1CCCCC1.Cl (stereo not drawn),-65.9
5,C=CCn1cccc(C(=O)Nc2ccc(SC)cc2)c1=O,-15
6,CC1CCN(c2c(NCC3CCC(C(=O)NCCc4ccc(Cl)cc4)CC3)c(=O)c2=O)CC1 (stereo not drawn),-3.81
7,COC(=O)c1scc(C)c1NC(=O)Nc1ccccc1,3.91
8,OCCC1CN(Cc2cccnc2)CCN1CCc1ccccc1 (stereo not drawn),-34.8
9,COc1ccc(S(=O)(=O)NCc2ccncc2)cc1NC(=O)c1ccccc1C,-36.6
10,Cc1ccc(C)c(S(=O)(=O)Nc2cc(SCC(=O)O)c(O)c3ccccc23)c1,5.34
11,COc1ccc(-c2noc(C(=O)NCc3ccccc3Cl)n2)cc1OC,0.607
12,C=CCN(C(=O)Nc1ccc(Cl)cc1)C1CC(=O)N(c2ccc(OC)cc2)C1=O (stereo not drawn),-14.8
13,C=CCn1c(SCC(=O)N(C)C2CCS(=O)(=O)C2)nnc1-c1ccccc1 (stereo not drawn),16.8
14,CN(CC(=O)Nc1cccc(F)c1)C(=O)CCC1CCCCC1,17.7
15,Cc1cc(F)ccc1S(=O)(=O)NCC(c1cccnc1)N1CCc2ccccc21 (stereo not drawn),-1.61
16,CCN(C(=O)COC(=O)Cc1c[nH]c2ccccc12)c1c(N)n(Cc2ccccc2)c(=O)[nH]c1=O,16.3
17,O=C(c1ccc(Cl)cc1)C(CN1CCCC1)c1ccccc1 (stereo not drawn),-10.3
18,Cc1ccc(C(=O)NCc2ccco2)cc1S(=O)(=O)Nc1cccc(C)c1C,-32.2
19,CCOc1ccc(Nc2oc(-c3ccc(Cl)cc3)nc2C#N)cc1,9.08
20,Br.c1ccc(-c2cc3n(c2)CCc2ccccc2-3)cc1,4.17
21,Cc1ccc(S(=O)(=O)N2CCN(c3ccnc4cc(Cl)ccc34)CC2)cc1C,30.7
22,c1ccc(CNc2ncnc3sc4c(c23)CCC4)nc1,-19.8
23,CNc1nc(NCc2ccccc2)c2ccccc2n1.Cl,-68.1

row,SMILES,"hERG current change (%, negative = inhibition) at 10uM [%]"
1,COCC(C)NS(=O)(=O)c1ccccc1 (stereo not drawn),12.7
2,Cc1cccc(Nc2ccc(NCc3ccccc3)nn2)c1,-51.8
3,CC1C/C(=C/c2ccncc2)C(=O)/C(=C/c2ccncc2)C1 (stereo not drawn),-41.9
4,O=C(NCC1(N2CCCCC2)CCCCC1)c1cccc(NS(=O)(=O)c2ccccc2)c1,-64.4
5,Cc1cc(C)c(OCCCCNCc2ccccc2)c(Cl)c1.O=C(O)C(=O)O,-68.5
6,COc1ccc(N(CC(O)CN2C(=O)NC(C)(C)C2=O)S(=O)(=O)c2ccc(C)cc2)cc1 (stereo not drawn),-11.6
7,O=C(Nc1ccccc1C(=O)NCCCn1ccnc1)c1ccc(Cl)cc1Cl,-47.1
8,O=C(Nc1ccccc1)c1cc(-c2ccccc2Cl)no1,-4.91
9,O=C(Nc1ccccc1N1CCCC1)C1CC(=O)N(Cc2ccccc2)C1 (stereo not drawn),-44.4
10,CC1CC1C(=O)OCC(=O)Nc1cccc(S(=O)(=O)NC2=NCCCCC2)c1 (stereo not drawn),-7.64
11,CNS(=O)(=O)c1cccc(C(=O)NCC2(N3CCOCC3)CCCCC2)c1,9.92
12,Cc1ccc(S(=O)(=O)NCC(=O)N(CC(=O)NCc2ccco2)Cc2ccco2)cc1,-23.5
13,CC(C)CCn1c(=O)c2ccccc2n2c(CCl)nnc12,-32.8
14,COc1cccc(OCC(O)CN2CCN(c3ccccc3)CC2)c1 (stereo not drawn),-45.2
15,S=C(Nc1cccc(Cl)c1)NC1CCCCC1,7.58
16,COc1ccc(NC(=O)NCCN2CCc3ccccc3C2)cc1,-34.6
17,Cc1nn(C)c(C)c1NS(=O)(=O)c1ccccc1Cl,4.16
18,Cc1nn2c(N3CCOCC3)c3c(nc2c1-c1ccccc1)CCCC3,-14.8
19,COc1ccc(-c2nc(NC(=O)CCNC(=O)c3ccco3)sc2C)cc1,-11.1
20,CCOC(=O)c1c(NC(=O)CSc2nnc(Cc3ccccc3)o2)sc(C(C)=O)c1C,-64.8
21,O=C(Nc1ccc2c(c1)OCO2)N1CCN(c2ccc(F)cc2)CC1,-28
22,CSCCC(NC(=O)c1ccc([N+](=O)[O-])cc1Cl)C(=O)OC(C)C(=O)NCc1ccco1 (stereo not drawn),-61.7
23,NC(=O)c1cc([N+](=O)[O-])ccc1NCc1ccccn1,-73.8

row,SMILES,"hERG current change (%, negative = inhibition) at 10uM [%]"
1,CCOP(=O)(OCC)C(NS(=O)(=O)c1ccccc1)C(Cl)(Cl)Cl (stereo not drawn),11.9
2,CC1CN(CCCCSc2ccccc2)CC(C)O1.Cl (stereo not drawn),-8.71
3,Cc1ccc(-c2noc(-c3ccccc3C(=O)N3CCCC3)n2)cc1,-32.3
4,CCOC(=O)N1CCN(C(=O)c2ccc(OC)cc2)CC1,19.8
5,COc1ccc(CNc2cc([N+](=O)[O-])ccc2OC)cc1,-1.02
6,CCOC(=O)c1nc(C)nc(Sc2n[nH]c(-c3cc(Cl)cc(Cl)c3)n2)c1C,4.12
7,CSC1=C(C#N)C(c2ccccc2Cl)C2=C(N1)c1ccccc1C2=O (stereo not drawn),6.44
8,CCOC(=O)CSc1nc2cc(C(=O)N3CCC(C(N)=O)CC3)ccc2c(=O)n1C1CCCCC1,-10.7
9,CC(Sc1nnc(Cc2cccs2)n1C1CCCCC1)C(=O)NCc1ccco1 (stereo not drawn),-5.59
10,O=C(NCCOc1ccccc1)C1CCC(=O)N(Cc2ccc(Cl)cc2)C1 (stereo not drawn),-31.2
11,O=C(CCSc1ccccc1)Nc1ncccn1,14.9
12,Fc1ccc2[nH]c3c(NCc4ccccc4)ncnc3c2c1,10.5
13,CCCCn1c(NC(=O)c2ccc(Br)o2)c(C(=O)OCC)c2nc3ccccc3nc21,-53.8
14,Cc1ccnc(NCn2nnc3ccccc32)c1,7.69
15,COc1ccc(-c2nc3c(Br)c(N)c(Br)cc3o2)cc1,7.14
16,Cc1ccc(OP(=O)(O)Oc2ccc(C)cc2)cc1,2.09
17,CCC1(C)Cc2c(sc3nnn(CC(=O)Nc4ccccc4)c(=O)c23)CO1 (stereo not drawn),-27.3
18,C=CCNC(=O)C1CCN(c2cnccn2)CC1,27.8
19,O=C(c1ccc(CS(=O)Cc2ccc(Cl)cc2)o1)N1CCN(c2ccc(F)cc2)CC1 (stereo not drawn),-62.1
20,CC(=O)Nc1ccc(NC(=O)CSc2nnc(-c3ccco3)n2Cc2ccco2)cc1,-1.79
21,COc1ccc(S(=O)(=O)N2CCCN(Cc3cccc(F)c3)CC2)cc1,-44.6
22,CCC(Sc1nc2ccccc2c(=O)n1CCN1CCOCC1)C(=O)NCc1cccnc1 (stereo not drawn),-37
23,Cc1ccc2nc(Nc3ccccc3O)nc(-c3ccccc3)c2c1,14.3

row,SMILES,"hERG current change (%, negative = inhibition) at 10uM [%]"
1,COc1ccc(CNC(=O)c2cc(-c3ccccc3O)n[nH]2)cc1,5.51
2,CN(C)CCCN1c2ccccc2Sc2ccccc21.Cl,-28.1
3,C=CCc1cc(Cl)ccc1OCCOCCNC(C)(C)C.O=C(O)C(=O)O,-49.5
4,COC(=O)CCCC(=O)N1CCC(CCC(=O)NC2CC2)CC1,16.6
5,Cc1ccc(CNC(=O)COC(=O)CSc2ccc(Br)cc2C)cc1,10.9
6,CCCCCCOC(=O)C[N+](C)(C)CCOC1CC2CCC1(C)C2(C)C.[Cl-] (stereo not drawn),-78.1
7,CC(C)[C@H](CN(N=O)[C@@H](Cc1ccccc1)CN(C)N=O)N(CCc1ccccc1)N=O.[Na+],-0.676
8,Cc1ccc(CN2CCN(C/C=C/c3ccc(F)cc3)CC2CCO)o1 (stereo not drawn),-54.5
9,COc1cccc(C2CC(c3ccc(NS(C)(=O)=O)cc3)=NN2C(=O)c2ccccc2)c1OC (stereo not drawn),-64.4
10,O=C(Nc1ccc(N2CCN(C(=O)C3CC3)CC2)cc1)c1cccs1,2.17
11,CSc1ccc(/C=N/N2CCN(Cc3ccccc3)CC2)cc1,-5.46
12,CCn1c(SCC(=O)Nc2ncc(C(F)(F)F)cc2Cl)nnc1-c1cccc(C)c1,-69.9
13,CC(C)CN(CCCNC(=O)CN1C(=O)COc2ccc(S(=O)(=O)N3CCCCCC3)cc21)CC(C)C,-52
14,CCCCN(CCCC)CCCNC(=O)C12CN(Cc3ccccc3)CC1C(c1cccc([N+](=O)[O-])c1)=NO2 (stereo not drawn),-80.6
15,O=C(Nc1cc(F)ccc1F)N1CCN(c2ccnc3cc(Cl)ccc23)CC1,-66.4
16,Cc1ccc(N/N=C/c2ccncc2)cc1.Cl,4.03
17,O=C(NCc1ccc(Cl)cc1)C1C2C=CC3(CN(Cc4cccnc4)C(=O)C13)O2 (stereo not drawn),-7.1
18,CN(C)C(=O)c1cc(C(=O)c2ccccc2Cl)c[nH]1,11.8
19,O=C(COc1ncnc2ccccc12)NCCc1ccc(F)cc1,-6.11
20,COc1cccc(OC)c1OCCCCCCN1CCN(C)CC1.Cl,8.54
21,Cc1c(S(=O)(=O)Nc2ccc3c(c2)OCCO3)c(=O)n(C)c(=O)n1C,-10.7
